From PubChem BioAssay (EPA / NIEHS) come the findings set out here.

Usually AC50 stands for the concentration at which the activity in the assay is half-maximal.

The nature of experiment [1]: ATG_DR4_LXR_CIS: Attagene CIS-FACTORIAL HepG2 Assay for human Liver X Receptor (LXR), DR4 submotif (AID 2282929). Conditions: HepG2 Attagene DR4 cis-reporter, mRNA transcription; actives raise or lower the signal. The procedure, abridged: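 DR4 cis-reporter in HepG2, 24 h exposure. Detection: RT-PCR, 6-FAM labelling, CE fragment analysis. Endpoint fitted bidirectionally, DMSO = baseline.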

In experiment [2] the target is Aryl hydrocarbon receptor (Homo sapiens) (UniProt P35869). Description: ATG_Ahr_CIS: Attagene CIS-FACTORIAL HepG2 Assay for human Aryl Hydrocarbon Receptor (Ahr) (AID 2282930). Particulars: HepG2 AhR cis-factorial reporter transcription; actives raise or lower the signal. In outline: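 HepG2 cells transiently transfected with cis-element-driven multiplexed reporter transcription units; endogenous transcription factor activity measured as reporter mRNA 24 h after dosing. RT-PCR, 6-FAM labelling, HpaI digestion, capillary electrophoresis; bidirectional fitting versus DMSO baseline.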
Sequence of Aryl hydrocarbon receptor (Homo sapiens) (P35869 whole entry, looked up): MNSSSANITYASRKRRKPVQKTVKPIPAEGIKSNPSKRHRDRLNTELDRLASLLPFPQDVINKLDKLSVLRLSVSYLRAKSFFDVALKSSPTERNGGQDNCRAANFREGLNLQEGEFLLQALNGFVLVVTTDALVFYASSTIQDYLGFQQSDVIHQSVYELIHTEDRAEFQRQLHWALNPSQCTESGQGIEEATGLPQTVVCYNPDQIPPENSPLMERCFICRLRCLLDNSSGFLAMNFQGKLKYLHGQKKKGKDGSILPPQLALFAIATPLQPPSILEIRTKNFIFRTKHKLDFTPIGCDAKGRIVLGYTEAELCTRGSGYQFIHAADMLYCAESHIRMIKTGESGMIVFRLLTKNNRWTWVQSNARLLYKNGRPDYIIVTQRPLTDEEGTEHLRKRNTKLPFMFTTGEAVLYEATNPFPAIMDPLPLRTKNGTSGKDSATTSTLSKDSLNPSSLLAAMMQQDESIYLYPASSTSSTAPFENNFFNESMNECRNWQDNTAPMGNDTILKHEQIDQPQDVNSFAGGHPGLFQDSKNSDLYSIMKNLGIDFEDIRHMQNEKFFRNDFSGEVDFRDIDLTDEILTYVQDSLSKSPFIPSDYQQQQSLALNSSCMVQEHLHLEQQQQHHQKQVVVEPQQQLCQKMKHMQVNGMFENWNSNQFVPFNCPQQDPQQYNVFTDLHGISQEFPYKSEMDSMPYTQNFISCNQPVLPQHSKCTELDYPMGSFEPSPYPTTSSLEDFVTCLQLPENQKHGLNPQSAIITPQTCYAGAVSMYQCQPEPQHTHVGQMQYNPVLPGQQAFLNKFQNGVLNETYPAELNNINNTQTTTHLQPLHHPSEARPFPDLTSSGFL

Experiment [3] can be described thus: ATG_AP_1_CIS: Attagene CIS-FACTORIAL HepG2 Assay for human Activator Protein 1 (AP-1) (AID 2282931). Conditions: HepG2 Attagene cis-factorial AP-1 reporter mRNA; actives raise or lower the signal. The procedure, abridged:
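Cis-regulated reporter units transiently expressed in HepG2 report endogenous transcription-factor activity. Signal: reporter mRNA at 24 h, via RT-PCR and fluorescent capillary electrophoresis. Endpoint derived by bidirectional fitting, DMSO as negative control.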

Experiment [4] can be described thus: ATG_AP_2_CIS: Attagene CIS-FACTORIAL HepG2 Assay for human Activator Protein 2 (AP-2) (AID 2282932). Particulars: HepG2 AP-2 cis-reporter, Attagene transcription factor profiling; actives raise or lower the signal. In outline: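 Cells (HepG2) transfected with promoter-driven reporter constructs, treated 24 h. Total RNA reverse-transcribed, reporter cDNA PCR-amplified, FAM-labelled by primer extension, digested, resolved by capillary electrophoresis. Activity fitted both directions versus DMSO.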

Experiment [5] is described as follows: ATG_BRE_CIS: Attagene CIS-FACTORIAL HepG2 Assay for human Bone Morphogenetic Protein (BMP) Response Element (BRE) (AID 2282933). Particulars: HepG2 BMP response element reporter, Attagene transcription factor profiling; actives raise or lower the signal. The procedure, abridged:
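A HepG2 multiplex reporter system measured inducible reporter mRNA 24 h post-dosing. Detection: RT-PCR, 6-FAM primer extension, HpaI digestion, capillary electrophoresis. Activity fitted bidirectionally relative to DMSO.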

Experiment [6] concerns the target Retinoic acid receptor alpha (Homo sapiens) (UniProt P10276). As to the kind of experiment: ATG_DR5_RAR_CIS: Attagene CIS-FACTORIAL HepG2 Assay for human Retinoic Acid Receptor Alpha (RARE), DR5 submotif (AID 2282934). Conditions: HepG2 Attagene cis-factorial RARE DR5 reporter, mRNA; actives raise or lower the signal. In outline: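 HepG2 cells transiently transfected with multiplexed reporter units under cis (DR5 RARE) promoters, so endogenous transcription factor activity is measured. After 24 h compound exposure, reporter mRNA is quantified by RT-PCR with fluorescent labelling and capillary electrophoresis; bidirectional fitting versus DMSO.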

Experiment [7] concerns the target Transcription factor E2F1 (Homo sapiens) (UniProt Q01094). As to the kind of experiment: ATG_E2F_CIS: Attagene CIS-FACTORIAL HepG2 Assay for human E2F Transcription Factor 1 (AID 2282935). Conditions: HepG2 Attagene cis-reporter, E2F reporter RNA transcripts; actives raise or lower the signal. The procedure, abridged: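 First, HepG2 cells were transfected with reporter transcription units. Next, they were dosed for 24 h. Then RNA was isolated, converted to cDNA, PCR-amplified, FAM-labeled, HpaI-digested and analyzed by capillary electrophoresis.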

Experiment [8] can be described thus: ATG_E_Box_CIS: Attagene CIS-FACTORIAL HepG2 Assay for human Enhancer Box (E-box) (AID 2282936). Conditions: HepG2 E-box cis-reporter transcription, actives raise or lower the signal. In outline:
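Endogenous transcription factor activity was sensed in human HepG2 liver cells through transfected cis-promoter reporter units. After 24 h of dosing, total RNA was reverse-transcribed and reporter cDNA resolved by capillary electrophoresis.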

Experiment [9] can be described thus: ATG_EGR_CIS: Attagene CIS-FACTORIAL HepG2 Assay for human Early Growth Response 1 (EGR1) (AID 2282938). Particulars: HepG2 Attagene CIS-FACTORIAL EGR reporter mRNA; actives raise or lower the signal. In outline: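 Endpoint derived by bidirectional fitting versus DMSO vehicle. Method: cis-promoter reporter units transfected into HepG2, 24 h dosing, RNA isolation, RT-PCR with 6-FAM primer extension and HpaI digestion, then capillary electrophoresis fluorescence detection.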

A short description of experiment [10]: ATG_M_19_CIS: Attagene CIS-FACTORIAL HepG2 Assay for M19 Transcription Factor (Internal Marker) (AID 2282939). Particulars: HepG2 Attagene CIS-FACTORIAL M19 internal marker reporter; actives raise or lower the signal. The procedure, abridged:
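Chemical-treated HepG2 (24 h) with MRTU constructs; reporter transcripts detected by fluorescent RT-PCR fragment analysis on capillary electrophoresis. Internal background marker, DMSO as baseline.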

Experiment [11] can be described thus: ATG_ERE_CIS: Attagene CIS-FACTORIAL HepG2 Assay for Estrogen Response Element (ERE) (AID 2282940). Particulars: HepG2 ERE cis-reporter, Attagene RNA transcript; actives raise or lower the signal. In outline:
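Human liver cells (HepG2) bearing transiently transfected, promoter-regulated reporter units were exposed 24 h. Reporter mRNA induction was detected by capillary electrophoresis of labelled RT-PCR products and fitted bidirectionally to DMSO.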

Experiment [12] is described as follows: ATG_Ets_CIS: Attagene CIS-FACTORIAL HepG2 Assay for human Erythroblast Transformation Specific (ETS) (AID 2282941). Particulars: HepG2 ETS cis-reporter transcription, actives raise or lower the signal. In outline: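 RT-PCR/capillary electrophoresis fluorescence read-out of reporter mRNA; HepG2 transient multi-reporter transfection; 24 h compound exposure; gain or loss of signal fitted bidirectionally relative to DMSO.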

The nature of experiment [13]: ATG_FoxO_CIS: Attagene CIS-FACTORIAL HepG2 Assay for human Forkhead box O (FoxO) (AID 2282943). Particulars: HepG2 Attagene cis-reporter, FoxO element, mRNA; actives raise or lower the signal. In outline:
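HepG2 cells transiently transfected with cis-promoter-driven multiple reporter transcription units; 24 h after chemical dosing, reporter mRNA quantified by RT-PCR, fluorescent primer extension, HpaI digestion and capillary electrophoresis. Bidirectional fitting versus DMSO baseline.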

The nature of experiment [14]: ATG_GATA_CIS: Attagene CIS-FACTORIAL HepG2 Assay for human GATA Binding Protein (AID 2282944). Conditions: HepG2 GATA cis-element reporter, Attagene multiplex mRNA; actives raise or lower the signal. The procedure, abridged: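 Transfected cis-reporter HepG2 cells were treated with chemicals for 24 hours. Total RNA was then converted to cDNA, amplified with reporter-specific primers and analysed by fluorescent capillary electrophoresis, using DMSO-treated wells as baseline.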

Experiment [15] is described as follows: ATG_GLI_CIS: Attagene CIS-FACTORIAL HepG2 Assay for human Zinc Finger Protein GLI1 (AID 2282945). Conditions: HepG2, Attagene cis-factorial reporter mRNA, GLI element; actives raise or lower the signal. In outline: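 HepG2 cells transiently transfected with cis-promoter multiplexed reporter units report endogenous transcription factor activity. After 24 h chemical exposure, reporter mRNA was quantified by RT-PCR, 6-FAM labelling, HpaI digestion and capillary electrophoresis, with bidirectional fitting against DMSO.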

Experiment [16] addresses Bile acid receptor (Homo sapiens) (UniProt Q96RI1). As to the kind of experiment: ATG_IR1_CIS: Attagene CIS-FACTORIAL HepG2 Assay for human Nuclear Receptor Subfamily 1 Group H Member 4 (NR1H4), IR1 submotif (AID 2282946). Conditions: IR1 reporter transcription, actives raise or lower the signal. In outline: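 Readout: reporter transcript levels by RT-PCR with fluorescent capillary electrophoresis, from HepG2 cells transiently transfected with multiplexed cis-regulated reporters and dosed 24 h. Gain- or loss-of-signal fitted versus DMSO negative control.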

A short description of experiment [17]: ATG_GRE_CIS: Attagene CIS-FACTORIAL HepG2 Assay for human Glucocorticoid Response Elements (GRE) (AID 2282947). Conditions: HepG2 GRE cis-reporter, Attagene multiplex mRNA; actives raise or lower the signal. The procedure, abridged:
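Cells (HepG2) bearing transfected cis-promoter reporter transcription units were treated with chemical for 24 hours. Reporter mRNA was measured via RT-PCR with capillary electrophoresis, and activity was fitted in both directions relative to DMSO.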

A short description of experiment [18]: ATG_ISRE_CIS: Attagene CIS-FACTORIAL HepG2 Assay for human Interferon Regulatory Factor 1 (IRF1) binding to an Interferon-Stimulated Response Element (ISRE) (AID 2282948). Particulars: HepG2 ISRE cis-reporter (Attagene), mRNA transcription readout; actives raise or lower the signal. In outline:
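Read-out: fluorescent RT-PCR products resolved by capillary electrophoresis, reporting endogenous transcription factor activity via ISRE-driven reporter mRNA in transfected HepG2 cells dosed for 24 h; gain or loss fitted relative to DMSO.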

Experiment [19] has as its target Hepatocyte nuclear factor 3-beta (Homo sapiens) (UniProt Q9Y261). As to the kind of experiment: ATG_FoxA2_CIS: Attagene CIS-FACTORIAL HepG2 Assay for human Forkhead box A2 (FOXA2) (AID 2282942). Conditions: HepG2 cis-reporter transcription factor activity, 24 h; actives raise or lower the signal. The procedure, abridged: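 Measured: reporter mRNA induction or loss in HepG2 transiently carrying multiple cis-regulated reporter units, 24 h after dosing. Quantified by RT-PCR plus capillary electrophoresis, normalised to DMSO.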

Experiment [20] is described as follows: ATG_M_61_CIS: Attagene CIS-FACTORIAL HepG2 Assay for M61 Transcription Factor (Internal Marker) (AID 2282937). Conditions: HepG2 Attagene CIS-FACTORIAL M61 internal marker reporter; actives raise or lower the signal. In outline: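 Background-control endpoint: HepG2 cells with cis-regulated reporter constructs, 24 h exposure, reporter mRNA detected via fluorescent primer extension and capillary electrophoresis; values from bidirectional fitting with DMSO baseline.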

Calls of active or inactive are those of the source. The calls were made as follows: active = hit-call score of the fitted dose curve at least 0.9, where 1 is the maximum; inactive = score below 0.9.

Sequence of Bile acid receptor (Homo sapiens) (Q96RI1 whole entry, looked up): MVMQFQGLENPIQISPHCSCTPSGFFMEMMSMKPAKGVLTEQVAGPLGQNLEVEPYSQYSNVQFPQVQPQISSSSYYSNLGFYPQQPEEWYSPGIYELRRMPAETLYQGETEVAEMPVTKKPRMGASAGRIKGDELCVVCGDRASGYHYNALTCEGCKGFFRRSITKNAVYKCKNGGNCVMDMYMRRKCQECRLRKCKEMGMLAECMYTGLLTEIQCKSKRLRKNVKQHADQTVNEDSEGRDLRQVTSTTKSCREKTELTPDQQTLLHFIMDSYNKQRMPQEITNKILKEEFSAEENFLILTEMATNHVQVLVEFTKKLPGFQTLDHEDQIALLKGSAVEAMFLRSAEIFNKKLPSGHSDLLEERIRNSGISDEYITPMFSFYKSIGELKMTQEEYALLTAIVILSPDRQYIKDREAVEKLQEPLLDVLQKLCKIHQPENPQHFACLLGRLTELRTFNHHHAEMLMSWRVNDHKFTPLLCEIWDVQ
Sequence of Transcription factor E2F1 (Homo sapiens) (Q01094 whole entry, looked up): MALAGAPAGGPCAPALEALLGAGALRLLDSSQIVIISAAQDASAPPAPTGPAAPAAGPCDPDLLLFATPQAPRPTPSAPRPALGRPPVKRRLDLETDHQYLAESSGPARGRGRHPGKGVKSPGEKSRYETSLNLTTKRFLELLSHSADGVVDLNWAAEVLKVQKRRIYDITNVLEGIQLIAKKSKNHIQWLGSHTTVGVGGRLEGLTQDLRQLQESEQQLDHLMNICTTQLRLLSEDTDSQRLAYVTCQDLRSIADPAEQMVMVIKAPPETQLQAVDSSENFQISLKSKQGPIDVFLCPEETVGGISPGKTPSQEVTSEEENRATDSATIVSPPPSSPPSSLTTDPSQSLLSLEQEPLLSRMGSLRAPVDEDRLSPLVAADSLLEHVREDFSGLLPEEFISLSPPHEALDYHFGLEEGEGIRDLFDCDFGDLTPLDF
Sequence of Retinoic acid receptor alpha (Homo sapiens) (P10276 whole entry, looked up): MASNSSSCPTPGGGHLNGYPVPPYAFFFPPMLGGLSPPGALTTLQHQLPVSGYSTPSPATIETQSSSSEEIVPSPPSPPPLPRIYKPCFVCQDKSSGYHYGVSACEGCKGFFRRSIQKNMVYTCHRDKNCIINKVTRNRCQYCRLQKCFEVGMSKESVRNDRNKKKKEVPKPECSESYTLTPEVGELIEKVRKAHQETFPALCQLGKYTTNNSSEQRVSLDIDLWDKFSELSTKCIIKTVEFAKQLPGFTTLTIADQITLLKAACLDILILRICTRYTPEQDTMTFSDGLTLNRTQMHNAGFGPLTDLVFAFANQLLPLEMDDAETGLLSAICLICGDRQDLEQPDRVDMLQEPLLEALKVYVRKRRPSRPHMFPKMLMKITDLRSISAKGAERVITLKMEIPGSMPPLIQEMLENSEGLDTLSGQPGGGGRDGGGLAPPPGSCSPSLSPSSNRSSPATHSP
Sequence of Hepatocyte nuclear factor 3-beta (Homo sapiens) (Q9Y261 whole entry, looked up): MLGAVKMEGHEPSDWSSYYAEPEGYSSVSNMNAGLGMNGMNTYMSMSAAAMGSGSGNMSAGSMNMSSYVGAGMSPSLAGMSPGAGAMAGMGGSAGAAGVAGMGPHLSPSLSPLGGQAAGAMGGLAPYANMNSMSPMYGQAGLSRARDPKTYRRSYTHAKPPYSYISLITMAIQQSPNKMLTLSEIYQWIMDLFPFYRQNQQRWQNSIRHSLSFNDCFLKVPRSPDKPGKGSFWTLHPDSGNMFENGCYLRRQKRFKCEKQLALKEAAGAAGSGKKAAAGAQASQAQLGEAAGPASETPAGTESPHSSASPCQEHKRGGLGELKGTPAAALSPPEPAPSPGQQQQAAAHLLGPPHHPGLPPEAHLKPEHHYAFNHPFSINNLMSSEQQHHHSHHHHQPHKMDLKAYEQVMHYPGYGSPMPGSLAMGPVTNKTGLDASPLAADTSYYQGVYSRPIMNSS

Consider `CCOP(=S)(OCC)SCS(=O)(=O)C(C)(C)C`, for which the AC50 in [1] was 29.2 µM (active); in experiment [16] it was 34.8 µM (active). The compound was called inactive in experiment [2], in experiment [3], in [4], in [5], in [6] and in experiment [7]. Moreover, the outcome in experiment [8], in experiment [9], in [10], in [11], in experiment [12] and in [13] was inactive. The outcome in experiment [14], in experiment [15], in experiment [17] and in [18] was inactive.

For the compound `O=[N+]([O-])c1c2ccccc2cc2ccccc12`, the compound was classed as inactive in [1], in [2], in [3], in experiment [4], in experiment [5] and in experiment [6]. Further, the result in experiment [7], in [8], in [9], in experiment [10], in experiment [12] and in [13] was inactive. The outcome in experiment [14], in experiment [15], in experiment [17] and in experiment [18] was inactive.

As for `CN(C)c1ccc(N=O)cc1`, the concentration at half-maximal activity (AC50) in experiment [1] is 9.26 µM (active); in experiment [2], 8.04 µM (active); in [8], 10.3 µM (active); in experiment [16] it was 9.69 µM (active); in [18] it was 9.25 µM (active). Also, the result in experiment [3], in [4], in [5], in [6], in [7] and in experiment [10] was inactive. Besides, the call in experiment [11], in experiment [12], in experiment [19], in experiment [13], in experiment [14] and in [15] was inactive.

`Cc1cccc(C)c1NC(=O)CN1CCCC1=O`: the outcome in [1], in experiment [2], in [3], in experiment [4], in [5] and in experiment [6] was inactive. Also, the outcome in experiment [7], in experiment [8], in experiment [20], in experiment [10], in experiment [12] and in experiment [19] was inactive. Moreover, the compound was called inactive in [13], in experiment [14], in [15], in experiment [16] and in experiment [18].
